Screening results (PubChem)
PfHsp90 set2 – reduces growth (ATP signal) of yeast expressing P. falciparum Hsp90; S. cerevisiae expressing PfHsp90, BacTiter-Glo ATP, 48 h; yeast lacking PDR1 and PDR3 efflux regulators; inhibition, % at 9.4 µM; hit rate 0.32% among 310,000;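 active = every replicate shows inhibition above about 80%, whatever the replicate mean, limit read from the data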
tim10-1 inh – tim10-1 yeast growth inhibition | S. cerevisiae tim10-1 ts strain growth, BacTiter-Glo, 24 h | inhibition, % at 20 µM | hit rate 2.2% among 330,000;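 active = inhibition of at least 40%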;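 also: mutant grown at 25 °C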
SKKanGAS inh – blocks kanamycin growth of S. pyogenes SKKanGAS strain; inhibition, % at 7.5 µM; AID 1662; BacTiter-Glo, 6 h; hit rate 1.3% among 300,000;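 active = mean replicate score, as percent of positive control median, at least 50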;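 also: strain carries kanamycin resistance gene driven by streptokinase promoter and grows in 40 µg/ml kanamycin; loss of luminescence reflects streptokinase promoter inhibition or plain growth inhibition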
tim23-1 inh – inhibits growth of tim23-1 mutant yeast. S. cerevisiae tim23-1 growth, BacTiter-Glo luminescence, 24 h. inhibition, % at 20 µM. hit rate 1.3% among 330,000. AID 463212;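 active = growth inhibition of the mutant yeast at or above 50%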;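 also: temperature-sensitive mutant grown at 25 °C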
NALP1 inh – blocks the NALP1 inflammasome reconstituted in yeast | hit rate 0.61% among 280,000 | S. cerevisiae NALP1/ASC/caspase-1 growth, X-gal OD620, 72 h | inhibition, % at 10 µM | AID 2071; in the data active = inhibition mostly above about 24%, no sharp cut-off; inactive = mostly below about 32%
TIM10 inh – TIM10 yeast growth inhibition | S. cerevisiae TIM10 strain growth, BacTiter-Glo luminescence, 24 h | inhibition, % at 10 µM | hit rate 1.4% among 330,000 | AID 463195;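 active = inhibition of 40% or more at the single tested concentration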;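 also: wild-type TIM10 isogenic control strain grown at permissive 25 °C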
tim10 confirm – confirmation of TIM10 yeast growth inhibitors. inhibition, % at 10 µM. shares compounds with TIM10 inh. hit rate 63% among 4,600. S. cerevisiae tim10 strain growth, BacTiter-Glo luminescence, 24 h;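 active = inhibition of yeast growth at or above a set limit in either of two replicates at 10 µM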; also: this counterscreen used the strain with wild-type TIM10
Of the large screens only hits and unclear results are named; the others gave an inactive call (follow-up assays come after a bar, where shown). A selection: hits, their analogues and other compounds. The true share with any hit is near 4.8%.

CCCCCCC(=O)NNC(=O)c1c(O)c2ccccc2n(CCC)c1=O	SKKanGAS inh 92, TIM10 inh 46 (no result: PfHsp90 set2) | tim10 confirm inactive
Cc1nnc(SCCn2c(Br)nc3c2c(=O)n(C)c(=O)n3C)s1	none
O=c1oc2c3c4c(cc2c2c1CCC2)OCCN4CCC3	TIM10 inh 41 (no result: SKKanGAS inh) | tim10 confirm inactive
O=C(c1ccccc1)N1CCN(c2ncnc3c2cnn3-c2ccccc2)CC1	none
C=CCn1c(-c2csc3c2CCC(C)C3)n[nH]c1=S (stereo unspecified)	TIM10 inh 43 | tim10 confirm inactive
Cc1ncc(CO)c(/C=N/NC(=S)Nc2cccc(Cl)c2)c1O	none
Cc1ccc(S(=O)(=O)N2CCN(c3nc(C(C)C)c4c(c3C#N)CC(C)(C)OC4)CC2)cc1	none
COc1ccc(N2CCC(CNC(=S)Nc3c(C)cc(C)cc3C)C2)cc1 (stereo unspecified)	TIM10 inh 40 (no result: NALP1 inh) | tim10 confirm 56
COc1ccccc1C(=O)NNC(=O)c1ccc(C)cc1	none
COc1ccc(NC(=O)c2ccc(NC(=O)c3nc4nc(C)cc(C)n4n3)cc2)cc1	TIM10 inh 42 (no result: SKKanGAS inh, NALP1 inh) | tim10 confirm inactive
O=c1c(-c2nnc(SCc3ccc(Cl)c(Cl)c3)o2)cccn1Cc1ccccc1	TIM10 inh 42.9 | tim10 confirm 30.1
COc1ccc(S(=O)(=O)n2nc(OC(=O)c3ccc(C)cc3)cc2N)cc1	TIM10 inh 52.9 | tim10 confirm 34.6
COCCN(C(=O)Cc1ccc(S(=O)(=O)N2CCOCC2)s1)c1c(N)n(CC(C)C)c(=O)[nH]c1=O	none (no result: tim10-1 inh, SKKanGAS inh, tim23-1 inh, NALP1 inh, TIM10 inh)
CN(CC(=O)Nc1ccc(SC(F)F)cc1)C1CCCCC1	none
CC1(C)Cc2cccc(C(=O)Nc3ccc(Cl)cc3)c2O1	none
CC(C)OC(=O)c1ccc(NC(=O)CSc2nc3ncccc3[nH]2)cc1	none
COc1ccc(NC(=O)CS(=O)(=O)c2ccc(F)cc2)cc1	none
O=C(N/N=C/c1ccc([N+](=O)[O-])cc1)c1cc(C2CC2)[nH]n1	TIM10 inh 51.3 | tim10 confirm 56.0
C/C(Cl)=C\Cn1c(O)c(N=NC(N)=S)c2cc(Br)ccc21	SKKanGAS inh 80, TIM10 inh 42 | tim10 confirm 48
O=C(O)C(c1ccccc1)C(O)C1CCCC1 (stereo unspecified)	none (no result: tim10-1 inh, SKKanGAS inh, tim23-1 inh, NALP1 inh, TIM10 inh)
Cc1ccc(S(=O)(=O)n2nc(OC(=O)c3ccccc3F)cc2N)cc1	TIM10 inh 45.8 | tim10 confirm 48.1
CN1c2ccccc2-c2nc3ccccc3n2C1c1ccccn1 (stereo unspecified)	TIM10 inh 42.7 | tim10 confirm inactive
COc1ccc(OC)c(/C=C/C(=O)OCC(=O)NCc2cccs2)c1	TIM10 inh 41 (no result: PfHsp90 set2, SKKanGAS inh, NALP1 inh) | tim10 confirm inactive
COc1ccc(C(=O)CSc2nnc(Cn3cnc4ccccc43)o2)cc1	none (no result: PfHsp90 set2)
Cn1cc(Br)c(NC(=O)/C=C/C(=O)O)n1	TIM10 inh 65.9 | tim10 confirm inactive
CCOC(=O)C1=C(C)Nc2nc(SCC)nn2C1c1ccc(OC)cc1 (stereo unspecified)	none
O=C(c1ccc(Cl)cc1Cl)N1CCC(c2nc3c(nnn3Cc3ccco3)c(=O)[nH]2)CC1	none
COC(=O)c1ccc2c(c1)C(NC(C)=O)CCc1cc(OC)c(OC)c(OC)c1-2 (stereo unspecified)	none (no result: tim10-1 inh, SKKanGAS inh, tim23-1 inh, NALP1 inh, TIM10 inh)
CC(=O)Nc1cccc(Oc2ncnc3scc(-c4ccccc4)c23)c1	TIM10 inh 47.7 | tim10 confirm inactive
CC(=O)c1c(N2CCN(c3cccc(Cl)c3)CC2)nc(=S)n(-c2ccccc2)c1C	none
C=CCN1CN(S(=O)(=O)c2cccs2)c2nc3ccccc3nc21	none (no result: SKKanGAS inh)
CNc1nc(-c2ccccc2)nnc1C(F)(F)F	none (no result: NALP1 inh)
O=C(C1CCN(S(=O)(=O)c2cccc([N+](=O)[O-])c2)CC1)N1CCOCC1	none
Cc1sc(NC(=O)CSc2n[nH]c(N)n2)c(C#N)c1C	none (no result: tim10-1 inh, SKKanGAS inh, tim23-1 inh, NALP1 inh, TIM10 inh)
CNC(=S)N/N=C/c1c(C)nn(-c2ccc(F)cc2)c1Cl	TIM10 inh 43 (no result: PfHsp90 set2) | tim10 confirm inactive
CC1CCc2c(C(=O)Nc3ccccn3)csc2C1 (stereo unspecified)	none (no result: NALP1 inh)
